Sampled rows, rich in hits. Any-hit rate of the full collection: about 3.1%.
DNA Pol III inh: inhibitors of bacterial DNA polymerase III holoenzyme; reconstituted DNA polymerase III holoenzyme replication, biochemical; Potency, µM (series often up to 57.1 µM), inactives show top-dose activity change, negative = inhibition; 71,000 tested, 0.25% active; AID 603; further: potency means the concentration at half of the fitted maximal effect; on the % scale 0 is the no-effect control and ±100 the full control effect
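Reconstituted *E. coli* holoenzyme (0.35 nM Pol III, 1 nM beta, 154 nM SSB, 2 nM primase) was preincubated with compound for 15 min at RT. Synthesis on 1.4 nM ssM13Gori ran 35 min, then was stopped with PicoGreen/EDTA and read as dsDNA fluorescence.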
Tau fil binding: binds recombinant human tau filaments; recombinant tau filaments, thioflavin S fluorescence, 15 h; filaments grown with octadecylsulfate alongside compound; Potency, µM (highest dose often 57.1 µM), without a hit: top-dose activity change, negative = inhibition; 71,000 tested, 2% active; AID 596;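 further: potency means the concentration at half of the fitted maximal effect; on the % scale 0 is the no-effect control and ±100 the full control effect; actives lower thioflavin S fluorescence by blocking filaments or displacing dye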
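Thioflavine S fluorescence (ex 450, em 510 nm) reports filaments formed from 1 uM human tau plus 30 uM ODS over 15 h at 37 C (10 mM HEPES pH 7.4, 100 mM NaCl, 5 mM DTT); compounds displacing dye or blocking filaments lower signal.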
ALOX15 inhib: blocks human 15-lipoxygenase activity; P16050; 74,000 tested, 1.4% active; Potency, µM (highest dose often 57.1 µM), for inactives: top-dose activity change, negative = inhibition, most hits filed as inhibitors; purified 15hLO-1, xylenol orange hydroperoxide absorbance; AID 887; further: potency means the concentration at half of the fitted maximal effect; on the % scale 0 is the no-effect control and ±100 the full control effect; nearly all actives have a fitted effect of over 55% in size
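Inhibition is scored from a chromogenic endpoint. After 15 min enzyme-compound contact, arachidonic acid (50 uM final) reacts 6 min with 40 nM 15hLO-1 at room temperature, then Fe-XO reagent is added for 30 min and absorbance ratio recorded.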
BRCT inh green: blocks human BRCA1 BRCT binding to phosphopeptide, green readout; P38398; BRCA1 BRCT-phosphopeptide binding, green fluorescence polarization; Potency, µM (series often up to 76.9 µM), for inactives: at the highest dose activity change, negative = inhibition, hits mostly inhibitors; 75,000 tested, 0.05% active;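 further: potency means the concentration at half of the fitted maximal effect; plate controls were peptide without protein for full effect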
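Compounds were incubated for 12 min at room temperature with a complex of 100 nM fluorescein-tagged pBACH1 decapeptide and 250 nM His-tagged BRCT protein. Buffer was phosphate pH 7.3 with EDTA, DTT and Tween 20. Disruption of binding lowers the polarization signal.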
YjeE inh: inhibitors of E. coli YjeE (TsaE) | purified YjeE enzyme, qHTS inhibition assay | Potency, µM | 71,000 tested, 0.05% active | AID 605
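Purified YjeE (10 uM) with BODIPY Texas Red-labeled ADP probe (2 uM); compounds pin-transferred, 15 min at room temperature. Binding inhibition read as decreased fluorescence polarization; ADP titration as control.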
BRCT inh red: inhibitors of human BRCA1 BRCT-phosphoprotein interaction (red fluorophore); P38398; BRCT-phosphopeptide binding, red fluorescence polarization; Potency, µM (titrated, usually from 76.9 µM), inactives show at the highest dose activity change, negative = inhibition, hits mostly inhibitors; 75,000 tested, 0.03% active; AID 892; further: on the % scale 0 is the no-effect control and ±100 the full control effect
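Fluorescence polarization: 100 nM His-tagged BRCA1 BRCT with 100 nM TAMRA-labelled phospho-BACH1 decapeptide, phosphate buffer pH 7.3 with 150 mM NaCl, DTT, 0.01% Tween 20; 12 min RT. Binding inhibition seen as FP decrease.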
* hit, by the source's call; i = inactive; ? = inconclusive; . = no result shown; ! = repeats disagree; [ ] = dose if it differs, or a comment. The call rests on the fitted dose curve; in most records, active means well fitted curve in the direction sought with a large enough effect; inconclusive means small, poorly fitted or top-dose-only effect, or another doubt; inactive means no such curve, though single readings can be large; an effect the other way counts as inactive or inconclusive.

SMILES	DNA Pol III inh	Tau fil binding	ALOX15 inhib	BRCT inh green	YjeE inh	BRCT inh red
Cn1c2c(c3ccccc31)CC/C2=N\O	-4%	4%	25µM*	-5%	i	-1%
COc1ccc(CCn2c(-c3ccco3)nc3nc4ccccc4nc32)cc1	0%	13µM*	-5%	4%	i	0%
COC(=O)c1sc2nc(-c3ccco3)ccc2c1N	-7%	5%	2%	-2%	i	-1%
CN1c2cc3c(cc2N=C(c2ccc(C(=O)O)cc2)c2ccccc21)C(C)(C)CCC3(C)C	.	.	-23%	-2%	.	0%
Cc1ccc(C2C3CSCC=C3C(C#N)=C(N)C2(C#N)C#N)cc1 (stereo not drawn)	0%	97%	25µM*	35%	i	2%
COc1ccccc1C(=O)n1nc(-c2ccc(Cl)cc2)nc1N	-6%	-10%	13µM*	-7%	i	0%
Cc1ccc(-n2c(SCn3nnc4ccccc4c3=O)nnc2-c2cccnc2)c(C)c1	-2%	16µM*	-14%	1%	i	0%
COCCN1CCn2c(nc3cc(NC(=O)NC4CCCCC4)ccc32)C1	-6%	25µM*	-23%	-5%	i	-2%
CSc1nc(N)c2ncn([C@@H]3O[C@@H](COP(=O)(O)OP(=O)(O)O)[C@@H](O)[C@H]3O)c2n1	-2%	3%	4%	-1%	?	0%
Cc1nc2cnc(Oc3cccc(Cl)c3)nc2n(CCc2ccccc2)c1=O	-10%	2%	-6%	0%	i	0%
CCCn1c(-c2ccc(F)cc2)nc2c(N3CCC(N(C)C)C3)nc(C)nc21 (stereo not drawn)	-2%	18%	5%	0%	i	-1%
COc1ccc(N(CC(=O)O)N=O)cc1	-6%[11.4 µM]	-2%[11.4 µM]	-9%[11.4 µM]	0%[15.4 µM]	i	0%[15.4 µM]
O=c1cc(C(F)F)oc2c1ccc1ccccc12	-6%	-13%	13µM*	-1%	i	-1%
CCn1c(C(=O)NCCCc2ccccc2)cc2sccc21	.	.	20µM*	-1%	.	2%
COc1cc(C2NC(=O)NC(c3ccccc3)=C2C(C)=O)ccc1OCC(=O)O (stereo not drawn)	-4%	47%	7.9µM*	4%	i	1%
CCOC(=O)NC1(Nc2ccc(Cl)cn2)Oc2ccccc2O1	-5%	4%	25µM*	-3%	i	1%
CC(=O)OC/C=C(C)/C=C/C=C(C)/C=C/C1=C(C)CCCC1(C)C	1%	-1%	-14%	-2%[3.08 µM]	i	-2%
O=c1c(-c2ccccc2)nc2cnc(Oc3ccccc3)nc2n1C1CC1	-6%	-22%	-1%	-2%	i	-1%
COc1ccccc1N1CCN(C(=O)c2ccc3nc(-c4ccco4)c(-c4ccco4)nc3c2)CC1	-5%	3.2µM*	20µM*	-3%	i	-5%
Cc1cc(C2C(C#N)=C(N)SC(N)=C2C#N)c(C)s1	5%	176%	-14%	23%	i	-1%
COc1cccc(Cn2c(=O)c(-c3ccc(Cl)cc3)nc3cnc(OC)nc32)c1	-10%	13µM*	0%	-2%	i	0%
Oc1ccc(Nc2nc(N3CCCC3)c3ccccc3n2)cc1	32µM*	132%	?	-2%	i	-4%
Cc1cc(=O)c2c(O)cc(O)c(C)c2o1	.	.	-27%	-2%[3.08 µM]	.	1%
